PLK1 PBD inh: blocks phosphopeptide binding to human PLK1 polo-box domain | P53350 | Plk1 PBD binding of FITC phosphopeptide, fluorescence polarization | Potency, µM, without a hit: max response, negative = inhibition, hits mostly inhibitors | 360,000 tested, 2.8% active; further: potency means the concentration at half of the fitted maximal effect; series mostly up to about 57 µM; on the % scale 0 is the no-effect control and ±100 the full control effect; nearly all actives have a fitted effect of over 65% in size
PI5P4Ka inh: blocks human PI5P4K alpha kinase activity; P48426; PI5P4Kalpha enzyme, ADP-Glo luminescence, 60 min; stronger effect = lower value; max response, %; 330,000 tested, 1.2% active; AID 652105; active means max response of -50% or lower; inconclusive means between -30% and -50%; inactive means -30% or higher; further: value at the top dose of about 77 µM; on the % scale 0 is the no-effect control and ±100 the full control effect
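Luminescence from ADP-Glo served as readout of PI5P4Kalpha activity in a qHTS format. Reaction: enzyme, substrate, compound, ATP at 5 microM final, 60 min at RT.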
G9a inh: blocks human histone lysine methyltransferase G9a. 350,000 tested, 8.8% active. Q96KQ7. Potency, µM (titrated, usually from 102 µM), for inactives: at the top dose activity, negative = inhibition, actives largely listed as inhibitors. G9a H3K9 monomethylation, AlphaScreen, 2 h; further: potency means the concentration at half of the fitted maximal effect; on the % scale 0 is the no-effect control and ±100 the full control effect; nearly all actives have a fitted effect of over 75% in size
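Enzyme 20 nM + cpd, 15 min RT; add b-H3K9 pep 500 nM / SAM 20 uM; 2 h RT; anti-H3K9me1 Ab 0.5 ug/mL + SA donor / anti-rabbit acceptor beads 20 ug/mL each, 10 min; AlphaScreen read.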
BAZ2B inh: inhibitors of human BAZ2B bromodomain. Potency, µM (top dose mostly 114 µM), without a hit: at the highest dose activity change, negative = inhibition, actives largely listed as inhibitors. 360,000 tested, 4.4% active. AID 504333. AlphaScreen BAZ2B-H3K14Ac peptide displacement. Q9UIF8; further: potency means the concentration at half of the fitted maximal effect; on the % scale 0 is the no-effect control and ±100 the full control effect; nearly all actives have a fitted effect of over 60% in size
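BAZ2B 50 nM plus b-H3(5-23)K14Ac 50 nM, PBS pH 7.4/0.01% Tween-20, 30 min RT; compound added (max 110 uM), 30 min RT; streptavidin donor/Ni-chelate acceptor beads 10 ug/mL final, 20 min dark; AlphaScreen read.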
JMJD2A Tudor: JMJD2A Tudor domain (human) inhibition; AlphaScreen JMJD2A-Tudor / H3K4me3 peptide binding; 390,000 tested, 4.4% active; O75164; Potency, µM (titrated, usually from 114 µM), inactives show at the highest dose activity change, negative = inhibition, usual class: inhibitors; further: potency means the concentration at half of the fitted maximal effect; on the % scale 0 is the no-effect control and ±100 the full control effect; nearly all actives have a fitted effect of over 50% in size
HP1b binding inh: inhibitors of HP1-beta chromodomain binding to methylated histone tails. AlphaScreen HP1-beta / biotin-H3K9me3 peptide binding. Potency, µM (top dose mostly 114 µM), inactives show top-dose activity change, negative = inhibition, usual class: inhibitors. 390,000 tested, 0.56% active. P83916; further: potency means the concentration at half of the fitted maximal effect; nearly all actives have a fitted effect of over 70% in size
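HP1-beta protein (50 nM final) preincubated 30 min at room temperature with biotinylated H3(1-18)K9me3 peptide (50 nM) in PBS pH 7.4, 0.01% Tween-20, then compound added for 30 min. AlphaScreen streptavidin donor/nickel chelate acceptor beads (10 ug/mL final), 30 min dark, luminescence read.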
* marks the source's active call; other numbers are inactive results; ? = inconclusive; · = not tested or not shown; [ ] = remark or other dose. Only some compounds are listed: those with a hit (about 12% of all), similar ones and a draw of the others. Unless noted, the call rests on the fitted dose curve; in most records, active means well fitted curve in the direction sought with a large enough effect; inconclusive means small, poorly fitted or top-dose-only effect, or another doubt; inactive means no such curve, though single readings can be large; an effect the other way counts as inactive or inconclusive.

SMILES	PLK1 PBD inh	PI5P4Ka inh	G9a inh	BAZ2B inh	JMJD2A Tudor	HP1b binding inh
CCC1(C(=O)OC)NC(c2ccco2)C2C(=O)N(c3ccccc3)C(=O)C21 (stereo not drawn)	-10%	-3	9%[59 µM]	5%	-5%	54%
O=C1NC(=S)SC1=Cc1ccccc1Cl	21µM*	-79*	·	·	?	?
CCOc1ccc(CCNC(=O)c2sc3nc4n(c(=O)c3c2C)CCCC4)cc1OCC	·	·	-35%[59 µM]	56µM*	-14%	71%
NC(=O)CCCCn1ccc(NC(N)=NCC(F)(F)F)n1	·	·	31%[59 µM]	·	·	·
CCCCNC(=O)C1C(c2ccc(C(F)(F)F)cc2)=Nc2ccccc2N1C(=O)C1CCN(C(C)=O)CC1 (stereo not drawn)	-15%	1	·	·	·	·
Cc1cc(NO)nc(-c2ccc(Br)cc2)n1	-17%	·	?	·	20µM*	?
O=C(C1=C(O)C(=O)N(CCc2ccccc2)C1c1cccnc1)c1ccco1 (stereo not drawn)	-4%	-1	?	?	-18%	21%
CSCC[C@H](NC(=O)N1CCn2c1nc1ccccc12)C(=O)NC1CC1	-10%	8	-33%	-22%[57.1 µM]	-12%	21%
CN(C(=O)COC(=O)COc1ccc2ccccc2c1)c1c(N)n(Cc2ccccc2)c(=O)[nH]c1=O	-6%	-3	-37%[12.7 µM]	5%	-19%	22%
Nn1c(Cc2ccccc2F)n[nH]c1=S	-8%	-1	20µM*	-22%	3.2µM*	24%
CCc1ccc(C(=O)c2cn(CC(=O)Nc3cc(OC)cc(OC)c3)c3ccc(CC)cc3c2=O)cc1	·	·	13%[59 µM]	7%	-10%	26%
Cc1cccc2nc(CSC(=N)N)c(Br)n12	-14%	4	8.9µM*	-31%	-1%	36%
Cc1ccc(-n2nc(C(=O)Nc3ccc(C)c(F)c3)c3c4ccccc4n(C)c3c2=O)cc1	·	·	-34%[59 µM]	·	-7%	12%
CC(=O)N/C(=C/c1ccccc1)C(=O)N1CCCCC1	3%	-5	50µM*	-1%	-10%	19%
Cc1ccc2nc(N3CCN(c4cccc(C(F)(F)F)c4)CC3)c3nnnn3c2c1	·	·	16%[59 µM]	8%	34%	84%
COc1ccc(NC(=O)Cc2ccccc2)cn1	?	-8	-6%	-2%	-25%	-11%
CC(=O)c1ccc(S(=O)(=O)N(C)CCCC(=O)N(C)Cc2c(F)cccc2Cl)cc1	4%	4	5%	-12%	-7%	32%
Cn1c(=O)c2c(nc(CN3CCN(c4ccccc4F)CC3)n2Cc2ccccc2F)n(C)c1=O	·	·	2%[59 µM]	·	-14%	23%
COc1ccccc1C1CC(=O)Nc2cc3c(cc21)OCCO3 (stereo not drawn)	-3%	·	-36%[59 µM]	-32%	-30%	-5%
Cc1ncc([N+](=O)[O-])n1CCOC(=O)NC(NCc1cccnc1)C(Cl)(Cl)Cl (stereo not drawn)	27µM*	-15	11%	-1%	-27%	16%
COc1cc(CNCc2ccccn2)ccc1OCC(N)=O	-1%	·	2.2µM*	14µM*	50µM*	21%
O=C1C=CC(=O)C(CNc2ccc(C(=O)OCc3ccccc3)cc2)=C1	13µM*	-77*	·	·	40µM*	40µM*
Nc1nn(-c2ccccc2)c(N)c1N=Nc1ccccc1F	-8%	172	?	35µM*	?	-33%
CCOc1ccc(CN2CCN(S(=O)(=O)c3ccc(NC(C)=O)cc3)CC2)cc1OC	2%	·	6.3µM*	50µM*	22µM*	?
COc1ccc(S(=O)(=O)N2CCCCC2)cc1NC(=O)CN(Cc1ccco1)Cc1ccco1	-2%	-24	3%[2.33 µM]	-26%	-31%	18%
SMILES	PLK1 PBD inh	PI5P4Ka inh	G9a inh	BAZ2B inh	JMJD2A Tudor	HP1b binding inh
CCOc1ccc(CCN2C(=S)N([C@@H](CC(C)C)CN3CCCC3CN3C(=S)NC[C@@H]3Cc3ccc(O)cc3)C[C@@H]2CC(C)C)cc1 (stereo partly drawn)	-4%	1	·	·	?	13%
CC(/C=N/NC(=O)c1cccnc1)=C\c1ccco1	-14%	·	-9%[12.7 µM]	-2%	-19%	12%
O=[N+]([O-])c1cc(C(F)(F)F)cc([N+](=O)[O-])c1Sc1n[nH]c(C(F)(F)F)n1	?	-16	·	-35%	50µM*	43%
CC(C)NC(=O)CCCOc1ccc(Cl)cc1Cl	-6%	·	14%	-4%	-5%	31%
O=C(Nc1cc(S(=O)(=O)N2CCOCC2)ccc1N1CCOCC1)c1ccc(Cl)nc1	30µM*	-16	4%[12.7 µM]	1%	-12%[11.4 µM]	-2%
CCOC(=O)C1(C)CCN1C(=O)c1ccc(OC)c(OC)c1 (stereo not drawn)	-1%	7	·	·	·	·
Cc1ccc(NC(=O)Cn2c(=O)n(Cc3nc(-c4ccccc4)no3)c(=O)c3cc4c(cc32)OCO4)cc1C	·	·	-6%[59 µM]	-16%	9%	57%
O=C(NN1CCOCC1)c1cn(-c2ccccc2)nc1-c1cccs1	24µM*	8	1%[59 µM]	3%	-7%[11.4 µM]	6%
Cc1cc(NC2=CC(=O)C(=O)c3ccccc32)no1	-12%	-17	·	·	-17%	3%
COC(=O)c1ccc2nc(NC(=O)COC(=O)CSc3nc(C)cc(C)n3)sc2c1	-3%	2	13µM*	?	-6%	30%
COc1ccc(C)cc1NC(=O)CCS(=O)(=O)c1cc2c3c(c1)CCN3C(=O)CC2	·	·	8.9µM*	-16%	32µM*	71µM*
COc1ccc(C(=O)Nc2ccc(N3CCOCC3)cc2)cc1S(=O)(=O)NC1CCCC1	-11%	-4	32µM*	-29%	-25%	8%
Cc1cc(C(F)(F)F)nn1Cc1n[nH]c(=S)n1-c1cccc(Cl)c1	-25%	·	25µM*	-2%	?	34%
CCOC(=O)N1CCC(NC(=O)c2cnn(-c3ccc(C)cc3)c2C2CCN(C(=O)OC(C)(C)C)CC2)CC1	·	·	-29%[59 µM]	5%[57.1 µM]	-10%	41%
CCOC(=O)c1ccc(N2C(=O)CC(N(C)CCc3ccc(OC)c(OC)c3)C2=O)cc1 (stereo not drawn)	1%	-5	14µM*	-1%	-7%	40%
CC(C)(S)[C@@H](N)C(=O)O	-3%	-1	?	45µM*	4µM*	-19%
OCC(CO)(CO)NCC(O)CN1c2ccccc2Sc2ccccc21 (stereo not drawn)	-3%	3	18%	-18%	-21%	28%
COc1cccc(C2C(C(=O)c3sc(C)nc3C)=C(O)C(=O)N2CCN2CCOCC2)c1 (stereo not drawn)	-3%	-5	50µM*	-5%	?	23%
CC(C)OC(=O)CC1C(=O)NCCN1C(=S)NC(=O)c1ccc(F)cc1 (stereo not drawn)	-8%	0	40µM*	-20%	-14%	41%
CCc1ccc(C(=O)CSC2=C(C#N)C(c3ccco3)C(C(C)=O)=C(C)N2)cc1 (stereo not drawn)	·	·	40µM*	-3%[57.1 µM]	-10%	49%
